According to PubChem BioAssay (NCATS):
Records with an inconclusive call do not appear. Entries that show only a call come without a potency. Active and inactive are the calls of the source. Calls come from the whole dose curve; as a rule, active = well fitted cell-killing curve with a large enough effect; inconclusive = small, poorly fitted or top-dose-only effect, or effect the other way; inactive = no such curve, though single readings can be large or run the other way.

Experiment: Quantitative High-Throughput drug screen in 47 multiple myeloma cell lines against the NCATS MIPE library collection: JIM1_ECACC cell viability assay (AID 1918964)
Settings: JIM1 myeloma viability, CellTiter-Glo ATP luminescence, 48 h; series mostly up to 45.8 µM
Method in brief: (§1)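 Myeloma cell lines, 500 cells per well, exposed to MIPE 4.0 library compounds for 48 h at 37C, 5% CO2. Viability from ATP by CellTiter-Glo luminescence; normalised to DMSO (100%) and media-only (0%) wells.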
Potency is the fitted concentration of half-maximal effect.

| Compound | Potency |
| --- | --- |
| O=C1NC(=O)C(c2ccccc2[N+](=O)[O-])=C1Nc1ccc(O)c(Cl)c1 | inactive |
| CCc1nc(N)nc(N)c1-c1ccc(Cl)cc1 | inactive |
| NS(=O)(=O)c1cc(C(=O)O)c(NCc2ccco2)cc1Cl | inactive |
| CN(C)[C@@H](CCOc1cccc2ccccc12)c1ccccc1 | inactive |
| CCCS(=O)c1ccc2nc(NC(=O)OC)[nH]c2c1 (configuration not stated) | inactive |
| C[C@H](Cc1ccc(O)c(O)c1)[C@@H](C)Cc1ccc(O)c(O)c1 | inactive |
| O=C1c2c(O)cc(O)cc2OC(c2ccc(O)c(O)c2)C1O (configuration not stated) | inactive |
| CC(C)c1ccc2c(c1)c(SC(C)(C)C)c(CC(C)(C)C(=O)O)n2Cc1ccc(Cl)cc1 | inactive |
| CC(=O)N1CCN(c2ccc(OC[C@H]3CO[C@](Cn4ccnc4)(c4ccc(Cl)cc4Cl)O3)cc2)CC1 | inactive |
| Nc1nc(Cl)nc2c1ncn2[C@H]1C[C@H](O)[C@@H](CO)O1 | 2.35 µM (active) |
| O=C1CCc2ccc(OCCCCN3CCN(c4cccc(Cl)c4Cl)CC3)cc2N1 | inactive |
| CCN(CCO)CCCC(C)Nc1ccnc2cc(Cl)ccc12 (configuration not stated) | inactive |

Experiment: Quantitative High-Throughput drug screen in 47 multiple myeloma cell lines against the NCATS MIPE library collection: INA6_PLB cell viability assay (AID 1918965; note: nearly all actives have a fitted effect of over 55% in size)
Settings: INA6 myeloma viability, CellTiter-Glo ATP luminescence, 48 h; series mostly up to 45.8 µM
Method in brief: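 Approved and investigational drugs from MIPE 4.0 were added by pin tool to 500 cells per well. After 48 hours at 37C, ATP-based CellTiter-Glo luminescence indicated remaining viability.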

| Compound | Potency |
| --- | --- |
| COc1cc(C(C)=O)ccc1OCCCN1CCC(c2noc3cc(F)ccc23)CC1 | 14.8 µM (active) |
| CC1=C(C(=O)O)N2C(=O)[C@@H](NC(=O)[C@H](N)C3=CCC=CC3)[C@H]2SC1 | inactive |
| CN(C)CCc1c[nH]c2ccc(Cn3cncn3)cc12 | 1.66 µM (active) |
| CCc1nc(N)nc(N)c1-c1ccc(Cl)cc1 | 10.5 µM (active) |
| CC1Cc2ccccc2N1NC(=O)c1ccc(Cl)c(S(N)(=O)=O)c1 (configuration not stated) | inactive |
| COc1cc2nc(N3CCN(C(=O)C4CCCO4)CC3)nc(N)c2cc1OC (configuration not stated) | inactive |
| CCN(CC)C(=S)SSC(=S)N(CC)CC | 0.001 µM (active) |
| Cc1cccc(C#Cc2ccccc2)n1 | 13.2 µM (active) |
| CN(C)C(=O)COC(=O)Cc1ccc(OC(=O)c2ccc(N=C(N)N)cc2)cc1 | 1.48 µM (active) |
| Clc1ccc(C(Cn2ccnc2)OCc2ccsc2Cl)c(Cl)c1 (configuration not stated) | 26.4 µM (active) |
| CN(C)[C@@H](CCOc1cccc2ccccc12)c1ccccc1 | 18.7 µM (active) |
| C[C@H](Cc1ccc(O)c(O)c1)[C@@H](C)Cc1ccc(O)c(O)c1 | 9.35 µM (active) |
| CN1CCC(=C2c3ccccc3CCc3sccc32)CC1 | 16.6 µM (active) |
| C[C@@H](N)C1CCC(C(=O)Nc2ccncc2)CC1 (some centres not stated) | 18.7 µM (active) |
| COc1cc(Nc2c(C#N)cnc3cc(OCCCN4CCN(C)CC4)c(OC)cc23)c(Cl)cc1Cl | 0.418 µM (active) |
| NC(=NCc1ccccc1)NC(=O)c1nc(Cl)c(N)nc1N | 9.35 µM (active) |
| O=C1c2c(O)cc(O)cc2OC(c2ccc(O)c(O)c2)C1O (configuration not stated) | inactive |
| Cc1ccc(C)c(OCCCC(C)(C)C(=O)O)c1 | 20.9 µM (active) |
| Nc1nc(OCc2ccccc2)c2[nH]cnc2n1 | 18.7 µM (active) |
| Nc1nc(Cl)nc2c1ncn2[C@H]1C[C@H](O)[C@@H](CO)O1 | 0.935 µM (active) |
| Cc1ccc(NC(=O)c2ccc(CN3CCN(C)CC3)cc2)cc1Nc1nccc(-c2cccnc2)n1 | 16.6 µM (active) |

Experiment: Quantitative High-Throughput drug screen in 47 multiple myeloma cell lines against the NCATS MIPE library collection: JJN3_DSMZ cell viability assay (AID 1918966; note: nearly all actives have a fitted effect of over 50% in size)
Settings: JJN3 myeloma cells viability, CellTiter-Glo ATP, 48 h; series mostly up to 45.8 µM
Method in brief: as §1

| Compound | Potency |
| --- | --- |
| Nc1cccc2c1CN(C1CCC(=O)NC1=O)C2=O (configuration not stated) | 1.71 µM (active) |
| COc1cc2nc(N3CCN(C(=O)C4CCCO4)CC3)nc(N)c2cc1OC (configuration not stated) | inactive |
| Clc1ccc(C(Cn2ccnc2)OCc2ccsc2Cl)c(Cl)c1 (configuration not stated) | inactive |
| C[C@H](Cc1ccc(O)c(O)c1)[C@@H](C)Cc1ccc(O)c(O)c1 | 14.8 µM (active) |
| Cc1ccc(C)c(OCCCC(C)(C)C(=O)O)c1 | inactive |

Experiment: Quantitative High-Throughput drug screen in 47 multiple myeloma cell lines against the NCATS MIPE library collection: H1112_PLB cell viability assay (AID 1918967; note: nearly all actives have a fitted effect of over 30% in size)
Settings: H1112 myeloma cells viability, ATP luminescence, 48 h; series mostly up to 45.8 µM
Method in brief: as §1

| Compound | Potency |
| --- | --- |
| COc1cc(C(C)=O)ccc1OCCCN1CCC(c2noc3cc(F)ccc23)CC1 | inactive |
| Nc1cccc2c1CN(C1CCC(=O)NC1=O)C2=O (configuration not stated) | inactive |
| CC(C)[N+]1(C)[C@@H]2CC[C@H]1CC(OC(=O)C(CO)c1ccccc1)C2 (some centres not stated) | inactive |
| CC1=C(C(=O)O)N2C(=O)[C@@H](NC(=O)[C@H](N)C3=CCC=CC3)[C@H]2SC1 | inactive |
| Cn1c(NCCN(CCO)CCCc2ccc([N+](=O)[O-])cc2)cc(=O)n(C)c1=O | inactive |
| O=C1NC(=O)C(c2ccccc2[N+](=O)[O-])=C1Nc1ccc(O)c(Cl)c1 | inactive |
| CN(C)CCc1c[nH]c2ccc(Cn3cncn3)cc12 | inactive |
| CC1Cc2ccccc2N1NC(=O)c1ccc(Cl)c(S(N)(=O)=O)c1 (configuration not stated) | inactive |
| CCN(CC)CCOc1ccc(Cc2ccccc2)cc1 | inactive |
| COc1cc2nc(N3CCN(C(=O)C4CCCO4)CC3)nc(N)c2cc1OC (configuration not stated) | inactive |
| CCN(CC)C(=S)SSC(=S)N(CC)CC | 0.001 µM (active) |
| Cc1cccc(C#Cc2ccccc2)n1 | inactive |
| CC1=C(C)C(=O)C(C(CCCCCC(=O)O)c2ccccc2)=C(C)C1=O (configuration not stated) | inactive |
| NS(=O)(=O)c1cc(C(=O)O)c(NCc2ccco2)cc1Cl | inactive |
| CN(C)C(=O)COC(=O)Cc1ccc(OC(=O)c2ccc(N=C(N)N)cc2)cc1 | 14.8 µM (active) |
| CN(C)[C@@H](CCOc1cccc2ccccc12)c1ccccc1 | 18.7 µM (active) |
| CN1CCC(=C2c3ccccc3CCc3sccc32)CC1 | inactive |
| C[C@@H](N)C1CCC(C(=O)Nc2ccncc2)CC1 (some centres not stated) | 14.8 µM (active) |
| COc1cc(Nc2c(C#N)cnc3cc(OCCCN4CCN(C)CC4)c(OC)cc23)c(Cl)cc1Cl | 9.35 µM (active) |
| NC(=NCc1ccccc1)NC(=O)c1nc(Cl)c(N)nc1N | 0.935 µM (active) |
| O=c1oc2cc(O)ccc2s1 | inactive |
| O=C1c2c(O)cc(O)cc2OC(c2ccc(O)c(O)c2)C1O (configuration not stated) | inactive |
| CC(=O)N1CCN(c2ccc(OC[C@H]3CO[C@](Cn4ccnc4)(c4ccc(Cl)cc4Cl)O3)cc2)CC1 | 8.33 µM (active) |
| Nc1nc(OCc2ccccc2)c2[nH]cnc2n1 | inactive |
| CC(C)C[C@H](NC(=O)[C@H](Cc1ccccc1)NC(=O)c1cnccn1)B(O)O | 0.0132 µM (active) |
| Cc1c(OCC(F)(F)F)ccnc1CS(=O)c1nc2ccccc2[nH]1 (configuration not stated) | 20.9 µM (active) |
| Cc1ccc(NC(=O)c2ccc(CN3CCN(C)CC3)cc2)cc1Nc1nccc(-c2cccnc2)n1 | inactive |
| C=C(c1ccc(C(=O)O)cc1)c1cc2c(cc1C)C(C)(C)CCC2(C)C | inactive |
| CCN(CCO)CCCC(C)Nc1ccnc2cc(Cl)ccc12 (configuration not stated) | inactive |
